“And” between values parts separate entries of the source, which are not always exact repeats. Equal entries are not always repeated. Results filed as inconclusive are left out. Where a structure was tested more than once in an assay, its records may differ in their call. The source made the active and inactive calls. Rule for the calls, unless noted: active = hit-call score of the fitted dose curve at least 0.9, where 1 is the maximum; inactive = score below 0.9.
Columns and labels:
[1] = target: human RAR-related Orphan Receptor gamma (RORg), RORC (gene 6097) (UniProt P51449); test: ATG_RORg_TRANS: Attagene TRANS-FACTORIAL HepG2 Assay for human RAR-related Orphan Receptor gamma (RORg) (AID 2283011; active = hit-call score of the fitted dose curve at least 0.9, where 1 is the maximum;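 for AC50: potency for induction of reporter transcripts above DMSO so activators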)
Method in brief: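 Chimeric RORg-Gal4 transactivation in transfected HepG2; 24 h exposure; RT-PCR/capillary electrophoresis readout of reporter mRNA, DMSO baseline.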

[2] = read-out: E-selectin (Homo sapiens) (UniProt P16581); test: BSK_3C_Eselectin: BioMAP Diversity Plus: 3C Assay for Eselectin Biomarker Activity (AID 2283015); conditions: primary human endothelial cells (HUVEC); actives raise or lower the signal;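 note: cell surface E-selectin protein quantified by ELISA 24 h after dosing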
Method in brief: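 Endpoint derived by bidirectional fitting against DMSO vehicle; signal is ELISA-detected E-selectin from primary HUVEC at 24 h post-dosing, with parallel SRB staining (0.1% SRB, 560 nm) flagging cytotoxicity.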

[3] = read-out: Monocyte Chemoattractant Protein-1 (MCP1), CCL2 (gene 6347); test: BSK_3C_MCP1: BioMAP Diversity Plus: 3C Assay for Monocyte Chemoattractant Protein-1 (MCP1) Biomarker Activity (AID 2283017); conditions: primary human endothelial cells (HUVEC); actives raise or lower the signal
Method in brief: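 Using human vascular primary endothelium, researchers measured MCP-1 by ELISA 24 h after treatment, with DMSO serving as negative control for bidirectional fitting.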

[4] = read-out: Monocyte Chemoattractant Protein-1 (MCP1), CCL2 (gene 6347); test: BSK_4H_MCP1: BioMAP Diversity Plus: 4H Assay for Monocyte Chemoattractant Protein-1 (MCP1) Biomarker Activity (AID 2283018); conditions: primary human endothelial cells (HUVEC); actives raise or lower the signal
Method in brief: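 Endothelial cells from umbilical vein were treated with test chemical, then after 24 h MCP-1 levels were quantified by ELISA; endpoint values came from bidirectional fitting with DMSO as baseline of activity.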

[5] = read-out: Human Leukocyte Antigen - DR isotype (HLADR), HLA-DRA (gene 3122); test: BSK_3C_HLADR: BioMAP Diversity Plus: 3C Assay for Human Leukocyte Antigen - DR isotype (HLADR) Biomarker Activity (AID 2283019); conditions: primary human endothelial cells (HUVEC); actives raise or lower the signal
Method in brief: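 Compound added to primary HUVEC cultures, 24 h incubation, then HLA-DR determined by ELISA; endpoint derived by bidirectional fitting relative to DMSO negative control.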

[6] = read-out: Interleukin-8 (IL8), CXCL8 (gene 3576); test: BSK_3C_IL8: BioMAP Diversity Plus: 3C Assay for Interleukin-8 (IL8) Biomarker Activity (AID 2283020); conditions: primary human endothelial cells (HUVEC); actives raise or lower the signal
Method in brief: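 Endothelial primary cells of human umbilical vein origin are dosed with chemical; after 24 h the IL-8 biomarker is measured by ELISA, and concentration–response is fitted in both directions versus DMSO.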

[7] = read-out: Monokine induced gamma interferon (MIG), CXCL9 (gene 4283); test: BSK_3C_MIG: BioMAP Diversity Plus: 3C Assay for Monokine induced gamma interferon (MIG) Biomarker Activity (AID 2283021); conditions: primary human endothelial cells (HUVEC); actives raise or lower the signal
Method in brief: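 Endothelial primary cells (human umbilical vein) are dosed with test chemical in the 3C system. MIG levels are measured by ELISA at 24 h and fitted in both directions relative to DMSO.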

[8] = BSK_3C_SRB: Viability Assessment in the BioMAP Diversity Plus: 3C Assay (AID 2283023); conditions: primary human endothelial cells (HUVEC);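 note: fitted both ways against DMSO so a hit may be signal rise or drop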
Method in brief: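 Overt cytotoxicity is gauged in parallel confluent HUVEC cultures by SRB total-protein staining at the time of biomarker measurement, 24 h after dosing. Gain or loss of signal is fitted versus DMSO.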

[9] = read-out: Matrix Metallopeptidase 1 (MMP1), MMP1 (gene 4312); test: BSK_BE3C_MMP1: BioMAP Diversity Plus: BE3C Assay for Matrix Metallopeptidase 1 (MMP1) Biomarker Activity (AID 2283024); conditions: primary human bronchial epithelial cells; actives raise or lower the signal
Method in brief: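 MMP1 signal, measured by ELISA after a 24 h chemical exposure of human primary bronchial epithelial cells, is analysed with bidirectional fitting using DMSO as negative control.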

[10] = BSK_3C_Vis: BioMAP Diversity Plus: 3C Assay for Morphology Visualization (AID 2283025); conditions: primary human endothelial cells (HUVEC);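 note: fitted both ways so gain or loss versus DMSO counts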
Method in brief: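 Morphology read by light microscopy serves as a background control for the multiplexed 3C assay in human umbilical vein endothelial cells, taken 24 h after dosing, with DMSO as the negative control and bidirectional curve fitting.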

[11] = read-out: Pselectin, SELP (gene 6403); test: BSK_4H_Pselectin: BioMAP Diversity Plus: 4H Assay for Pselectin Biomarker Activity (AID 2283026); conditions: primary human endothelial cells (HUVEC); actives raise or lower the signal
Method in brief: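 Endothelial primary cells (human umbilical vein) are dosed, incubated 24 h, and assayed for surface P-selectin by ELISA; responses in either direction are fitted relative to the DMSO negative control.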

[12] = BSK_BE3C_SRB: Viability Assessment in the BioMAP Diversity Plus: BE3C Assay (AID 2283028); conditions: primary human bronchial epithelial cells
Method in brief: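 SRB total-protein staining (0.1%, after TCA fixation) of chemically dosed human bronchial epithelial primary cells at 24 h; DMSO serves as the negative control for bidirectional curve fitting.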

[13] = read-out: Thrombomodulin, THBD (gene 7056); test: BSK_3C_Thrombomodulin: BioMAP Diversity Plus: 3C Assay for Thrombomodulin Biomarker Activity (AID 2283029); conditions: primary human endothelial cells (HUVEC); actives raise or lower the signal
Method in brief: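 Endothelial cells from umbilical vein are dosed with test chemical and incubated 24 h. Thrombomodulin is then quantified by ELISA, with DMSO serving as negative control and activity baseline.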

[14] = read-out: Urokinase-type plasminogen activator receptor (uPAR), PLAUR (gene 5329); test: BSK_4H_uPAR: BioMAP Diversity Plus: 4H Assay for Urokinase-type plasminogen activator receptor (uPAR) Biomarker Activity (AID 2283030); conditions: primary human endothelial cells (HUVEC); actives raise or lower the signal
Method in brief: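 Endpoint derived via bidirectional curve fitting against DMSO baseline; readout was ELISA detection of uPAR on umbilical vein endothelial cells at 24 h post-treatment, with SRB-stained parallel cultures assessing cytotoxicity.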

[15] = target: human Thyroid Receptor alpha (THRa1), THRA (gene 7067) (UniProt P10827); test: ATG_THRa1_TRANS: Attagene TRANS-FACTORIAL HepG2 Assay for human Thyroid Receptor alpha (THRa1) (AID 2283014; active = hit-call score of the fitted dose curve at least 0.9, where 1 is the maximum)
Method in brief: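 Measured here is mRNA from a GAL4-UAS reporter in transfected HepG2 cells carrying a Gal4-fused receptor, 24 h post-dose. DMSO served as negative control and baseline.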

[16] = BSK_4H_SRB: Viability Assessment in the BioMAP Diversity Plus: 4H Assay (AID 2283027); conditions: primary human endothelial cells (HUVEC);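 note: cells exposed to compound for 24 h before staining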;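 for AC50: curves fitted both ways versus DMSO so AC50 may be loss or gain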
Method in brief: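 Cytotoxicity read-out in primary human endothelial cells: after 24 h compound exposure, cells were TCA-fixed (10%), stained with 0.1% SRB and absorbance taken at 560 nm. Values fitted in both directions relative to DMSO.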

[17] = read-out: Interleukin-1 alpha (IL1a), IL1A (gene 3552); test: BSK_BE3C_IL1a: BioMAP Diversity Plus: BE3C Assay for Interleukin-1 alpha (IL1a) Biomarker Activity (AID 2283016); conditions: primary human bronchial epithelial cells; actives raise or lower the signal
Method in brief: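 Signal from IL-1a ELISA, taken 24 h after chemical dosing of human bronchial epithelial cells, is compared with DMSO as baseline using bidirectional curve fitting.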

[18] = target: Retinoic acid receptor RXR-alpha (Homo sapiens) (UniProt P19793); test: ATG_RXRa_TRANS: Attagene TRANS-FACTORIAL HepG2 Assay for human Retinoid X Receptor alpha (RXRa) (AID 2283012; active = hit-call score of the fitted dose curve at least 0.9, where 1 is the maximum)
Method in brief: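 Measures exogenous chimeric NR-GAL4 activity in transfected HepG2 liver cells after 24 h of dosing. Induced reporter mRNA was detected by RT-PCR with capillary electrophoresis, and gain of signal was analysed against DMSO.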

[19] = target: human Retinoid X Receptor beta (RXRb), RXRB (gene 6257) (UniProt P28702); test: ATG_RXRb_TRANS: Attagene TRANS-FACTORIAL HepG2 Assay for human Retinoid X Receptor beta (RXRb) (AID 2283013; active = hit-call score of the fitted dose curve at least 0.9, where 1 is the maximum)
Method in brief: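 Chimeric receptor-Gal4 activity was assessed in transiently transfected human HepG2 cells after 24 h exposure. Transcripts from GAL4-UAS reporters were quantified by fluorescent RT-PCR and capillary electrophoresis, with DMSO as negative control and baseline.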

Measured: AC50

Sequence of E-selectin (Homo sapiens) (P16581 whole entry, looked up): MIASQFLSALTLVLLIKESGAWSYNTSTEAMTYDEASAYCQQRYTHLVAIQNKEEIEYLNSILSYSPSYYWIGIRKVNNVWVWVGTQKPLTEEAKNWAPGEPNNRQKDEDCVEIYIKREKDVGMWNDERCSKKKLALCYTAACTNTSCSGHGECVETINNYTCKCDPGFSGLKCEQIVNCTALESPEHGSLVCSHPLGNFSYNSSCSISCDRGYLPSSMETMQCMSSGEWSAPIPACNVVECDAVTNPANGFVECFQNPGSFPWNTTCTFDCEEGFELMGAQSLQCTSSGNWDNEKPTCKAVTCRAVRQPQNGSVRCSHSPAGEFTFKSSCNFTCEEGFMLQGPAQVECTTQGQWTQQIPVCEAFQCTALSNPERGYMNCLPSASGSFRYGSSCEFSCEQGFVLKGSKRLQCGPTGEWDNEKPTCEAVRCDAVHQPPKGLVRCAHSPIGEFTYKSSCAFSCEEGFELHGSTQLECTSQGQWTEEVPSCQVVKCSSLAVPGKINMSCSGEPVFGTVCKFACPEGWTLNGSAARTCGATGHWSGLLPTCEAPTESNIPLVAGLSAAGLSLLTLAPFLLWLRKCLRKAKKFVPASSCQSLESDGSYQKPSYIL
Sequence of human RAR-related Orphan Receptor gamma (RORg), RORC (gene 6097) (P51449 whole entry, looked up, the tested form may be a part): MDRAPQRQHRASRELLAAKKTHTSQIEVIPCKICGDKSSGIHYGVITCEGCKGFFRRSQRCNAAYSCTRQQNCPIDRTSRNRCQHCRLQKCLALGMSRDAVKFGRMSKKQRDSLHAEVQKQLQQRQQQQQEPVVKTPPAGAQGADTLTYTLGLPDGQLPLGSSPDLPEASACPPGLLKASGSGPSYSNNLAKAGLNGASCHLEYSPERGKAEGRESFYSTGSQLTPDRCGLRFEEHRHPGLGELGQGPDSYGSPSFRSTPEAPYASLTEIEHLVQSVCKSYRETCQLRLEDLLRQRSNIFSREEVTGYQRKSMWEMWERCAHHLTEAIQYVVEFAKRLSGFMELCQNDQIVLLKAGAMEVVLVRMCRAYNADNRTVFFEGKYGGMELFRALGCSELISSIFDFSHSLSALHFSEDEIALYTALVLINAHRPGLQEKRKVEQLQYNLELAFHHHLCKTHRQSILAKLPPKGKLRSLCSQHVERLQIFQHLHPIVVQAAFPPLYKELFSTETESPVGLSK
Sequence of human Retinoid X Receptor beta (RXRb), RXRB (gene 6257) (P28702 whole entry, looked up, the tested form may be a part): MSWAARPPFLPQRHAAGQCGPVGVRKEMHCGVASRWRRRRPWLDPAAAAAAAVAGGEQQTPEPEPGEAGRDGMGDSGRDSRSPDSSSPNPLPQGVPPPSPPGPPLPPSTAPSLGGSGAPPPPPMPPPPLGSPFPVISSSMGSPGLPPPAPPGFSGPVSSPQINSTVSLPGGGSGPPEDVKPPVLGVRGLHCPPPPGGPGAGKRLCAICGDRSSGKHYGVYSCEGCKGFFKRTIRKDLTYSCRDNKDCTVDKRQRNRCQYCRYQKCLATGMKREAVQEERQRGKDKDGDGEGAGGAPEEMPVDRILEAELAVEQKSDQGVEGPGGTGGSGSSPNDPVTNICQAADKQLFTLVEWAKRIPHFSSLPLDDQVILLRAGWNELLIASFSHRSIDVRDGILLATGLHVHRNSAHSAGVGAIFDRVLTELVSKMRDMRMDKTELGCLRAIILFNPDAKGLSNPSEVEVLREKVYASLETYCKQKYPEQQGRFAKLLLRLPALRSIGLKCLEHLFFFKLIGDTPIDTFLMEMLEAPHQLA
Sequence of Retinoic acid receptor RXR-alpha (Homo sapiens) (P19793 whole entry, looked up, the tested form may be a part): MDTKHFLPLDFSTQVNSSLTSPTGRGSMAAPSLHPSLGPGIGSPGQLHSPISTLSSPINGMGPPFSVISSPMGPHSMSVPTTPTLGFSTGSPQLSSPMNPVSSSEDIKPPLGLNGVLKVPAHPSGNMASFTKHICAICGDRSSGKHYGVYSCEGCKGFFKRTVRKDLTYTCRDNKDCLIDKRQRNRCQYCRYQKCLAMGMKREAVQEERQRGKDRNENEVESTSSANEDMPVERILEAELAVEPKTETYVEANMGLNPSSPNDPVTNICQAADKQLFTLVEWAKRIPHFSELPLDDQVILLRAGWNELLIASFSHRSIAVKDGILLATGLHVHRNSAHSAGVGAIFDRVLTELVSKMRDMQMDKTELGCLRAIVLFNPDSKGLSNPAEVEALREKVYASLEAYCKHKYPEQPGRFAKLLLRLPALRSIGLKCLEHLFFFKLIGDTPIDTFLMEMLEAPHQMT
Sequence of human Thyroid Receptor alpha (THRa1), THRA (gene 7067) (P10827 whole entry, looked up, the tested form may be a part): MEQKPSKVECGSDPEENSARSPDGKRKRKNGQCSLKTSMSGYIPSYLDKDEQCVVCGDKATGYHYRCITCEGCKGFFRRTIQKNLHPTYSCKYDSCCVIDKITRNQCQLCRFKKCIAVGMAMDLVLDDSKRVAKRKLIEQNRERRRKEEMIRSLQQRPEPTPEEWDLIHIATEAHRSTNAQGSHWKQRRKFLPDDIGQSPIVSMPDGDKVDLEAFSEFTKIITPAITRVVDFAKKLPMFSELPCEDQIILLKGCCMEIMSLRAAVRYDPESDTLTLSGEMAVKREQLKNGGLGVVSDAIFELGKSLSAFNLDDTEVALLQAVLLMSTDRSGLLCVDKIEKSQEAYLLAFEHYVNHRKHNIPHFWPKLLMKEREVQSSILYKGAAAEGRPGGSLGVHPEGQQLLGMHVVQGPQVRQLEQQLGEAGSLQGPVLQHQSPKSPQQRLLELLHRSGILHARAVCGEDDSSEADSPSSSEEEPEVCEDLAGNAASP

Cn1cc(-c2ccccc2)c(=O)c(-c2cccc(C(F)(F)F)c2)c1
not listed: [15] | [16] | [17] | [18] | [19]
inactive: all other assays above

CCOC(=O)[C@]1(c2ccccc2)Oc2ccccc2[C@@H]1N
active: [3] 13.4 µM | [5] 27.6 µM | [6] 20 µM | [8] 24.7 µM | [10] 39 µM | [14] 10.3 µM
not listed: [12] | [17] | [18] | [19]
inactive: all other assays above

CS(=O)(=O)NC(=O)c1cc(Oc2ccc(C(F)(F)F)cc2Cl)ccc1[N+](=O)[O-]
not listed: [2] | [11] | [15] | [16] | [18] | [19]
inactive: all other assays above

c1ccc(C2CO2)cc1 (centres undefined)
not listed: [5] | [15] | [17] | [18] | [19]
inactive: all other assays above

CCNS(=O)(=O)C(F)(F)C(F)(F)C(F)(F)C(F)(F)C(F)(F)C(F)(F)C(F)(F)C(F)(F)F
active: [3] 51.4 µM | [4] 30 µM | [5] 14.6 µM and 6.07 µM | [6] 26 µM | [8] 43.4 µM and 44.3 µM | [9] 4.99 µM and 11.3 µM
inactive: [1] | [18] | [19] | [3] | [4] | [5] | [6] | [7] | [8] | [9] | [10] | [13] | [14]

Nc1ccc(N=Nc2ccccc2)cc1
active: [8] 20 µM | [16] 13.1 µM
not listed: [2] | [11] | [15] | [18] | [19]
inactive: all other assays above

O=Cc1ccco1
not listed: [15] | [18] | [19]
inactive: all other assays above

CCCSC(=O)N(CCC)CCC
active: [1] 132 µM | [19] 34.1 µM
not listed: [2] | [11] | [15] | [17] | [18]
inactive: all other assays above

Reference: PubChem BioAssay (EPA / NIEHS)
